Calls of active or inactive are those of the source. Unless noted, how the calls were made is not given here.

Experiment [1] is described as follows: resazurin metabolic signal in HepG2 cells – cell-based, resazurin fluorescence, 24 h, PK04 Diversity Set, profiling panel (AID 1172). Further: test concentration not given here. The following applies: HepG2 viability, higher = more signal.
Experiment [2] in a line: budding yeast growth changes without added modifier – OD600, strain BY4716, 24 h, basal condition, primary screen (AID 1173). The following applies: S. cerevisiae BY4716 growth, OD600, 24 h; higher = more signal, called active from +8 up or from −8 down.
Experiment [3] is described as follows: viability profiling in MM1S myeloma cells – cell-based, resazurin fluorescence, basal, 24 h, PK04 Diversity Set, profiling panel (AID 1174).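 Further: MM1S multiple myeloma cell line; test concentration not given here.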 The following applies: higher = more signal, called active from +8 up or from −8 down. (In general: The colour change of resazurin is a common sign of viable cells or microbes.)
The target of experiment [4] is Dihydroorotate dehydrogenase (quinone), mitochondrial (Plasmodium falciparum (isolate 3D7)) (UniProt Q08210). In words: inhibition of P. falciparum DHODH – biochemical, C-terminal His tag, absorbance 600 nm, primary screen (AID 1175).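 Further: recombinant parasite enzyme with a five histidine tag at its C terminus; test concentration not given here.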 The following applies: PfDHODH enzyme, DCIP absorbance 600 nm; higher = more signal, called active from +8 up or from −8 down.
Experiment [5] is described as follows: inhibition of PAO1 biofilm formation – strain PAO1, LB-PBS medium, absorbance 600 nm, primary screen (AID 1176). Further: test concentration not given here. Conditions: P. aeruginosa PAO1 growth/biofilm, A600, 12 h; higher = more signal.
Experiment [6] in a line: growth modulation of vineyard yeast isolate – strain RM11-1a, OD600, basal, 24 h, primary screen (AID 1177).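 Further: cultures grown under basal conditions with no added stressor; test concentration not given here.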 The following applies: S. cerevisiae RM11-1a growth, OD600, 24 h; higher = more signal, called active from +8 up or from −8 down.
Experiment [7] is described as follows: growth of efflux-deficient E. coli DRC39 – strain DRC39, OD650, 24 h, E. coli filamentation inducers, primary screen (AID 1178).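 Further: growth measured as culture turbidity by optical density at 650 nm; test concentration not given here.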 Conditions: E. coli DRC39 acrAB, higher = more signal, called active from +8 up or from −8 down.
Experiment [8] can be described thus: growth of efflux-deficient E. coli DRC39 – strain DRC39, OD650, 48 h, E. coli filamentation inducers, primary screen (AID 1179).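 Further: screen aims at cell division blockers that make cells filament.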 Conditions: E. coli DRC39 delta-acrAB growth, higher = more signal, called active from +8 up or from −8 down.
Experiment [9] is described as follows: viability profiling in RPMI8226 myeloma cells – cell-based, resazurin fluorescence, basal, 24 h, PK04 Diversity Set, profiling panel (AID 1180).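 Further: RPMI8826 multiple myeloma cell line at 5000 cells per well; test concentration not given here.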 Conditions: higher = more signal.
For experiment [10], the target named is E3 ubiquitin-protein ligase XIAP (Homo sapiens) (UniProt P98170). In words: small molecules binding XIAP protein – biophysical, small-molecule microarray, fluorescence 635 nm, primary screen (AID 1181).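 Further: score merges 667 nm emission and signal to noise over triplicate slides.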 Conditions: higher = more signal.
Chain of E3 ubiquitin-protein ligase XIAP (Homo sapiens) (P98170 whole entry, looked up): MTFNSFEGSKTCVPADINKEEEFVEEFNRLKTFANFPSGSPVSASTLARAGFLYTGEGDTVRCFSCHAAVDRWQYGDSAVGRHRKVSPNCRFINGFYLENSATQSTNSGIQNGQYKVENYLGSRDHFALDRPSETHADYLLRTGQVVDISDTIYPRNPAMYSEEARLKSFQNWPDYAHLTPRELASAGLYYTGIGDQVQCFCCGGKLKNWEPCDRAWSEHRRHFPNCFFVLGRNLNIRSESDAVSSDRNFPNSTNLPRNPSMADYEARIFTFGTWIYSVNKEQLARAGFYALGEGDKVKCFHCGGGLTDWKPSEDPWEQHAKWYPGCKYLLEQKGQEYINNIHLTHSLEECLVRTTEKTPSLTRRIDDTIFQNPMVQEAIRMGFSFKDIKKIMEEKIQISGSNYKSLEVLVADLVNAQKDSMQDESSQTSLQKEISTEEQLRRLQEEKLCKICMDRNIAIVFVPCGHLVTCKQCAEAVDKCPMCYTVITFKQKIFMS

Chain of Dihydroorotate dehydrogenase (quinone), mitochondrial (Plasmodium falciparum (isolate 3D7)) (Q08210 whole entry, looked up): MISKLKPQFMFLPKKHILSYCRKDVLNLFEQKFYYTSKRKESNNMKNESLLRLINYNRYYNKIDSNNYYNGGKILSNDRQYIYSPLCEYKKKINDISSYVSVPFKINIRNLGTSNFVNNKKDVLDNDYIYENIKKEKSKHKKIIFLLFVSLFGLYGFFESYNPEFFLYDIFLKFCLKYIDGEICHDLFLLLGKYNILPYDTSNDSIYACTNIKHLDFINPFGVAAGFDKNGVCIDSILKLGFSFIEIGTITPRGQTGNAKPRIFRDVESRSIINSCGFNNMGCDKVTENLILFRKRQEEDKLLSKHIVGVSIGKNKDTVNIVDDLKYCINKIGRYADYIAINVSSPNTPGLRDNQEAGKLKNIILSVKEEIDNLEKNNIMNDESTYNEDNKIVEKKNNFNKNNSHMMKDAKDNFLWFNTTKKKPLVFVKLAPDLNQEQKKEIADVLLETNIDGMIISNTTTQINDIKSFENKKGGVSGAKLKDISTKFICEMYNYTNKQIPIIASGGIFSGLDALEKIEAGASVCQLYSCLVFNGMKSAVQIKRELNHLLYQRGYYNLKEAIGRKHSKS

For the compound `COc1cc2c(cc1O)C(C1CC1)N(Cc1cc3c(cc1Br)OCO3)CC2` (stereo not given), the z-score in experiment [1] was -1.94; in experiment [2], -2.67 (inactive); in experiment [3], -3.63 (inactive); in [5], 0.571 (inactive); in experiment [6], 0.698 (inactive); in [7] it was -1.2 (inactive). In addition, the values for the z-score in experiment [8] and in experiment [9] were -1.71 (inactive) and -3.52, respectively. Besides, the composite z-score in [4] is -1.55 (inactive); in experiment [10], 0.0761.

Regarding `C=CCNC(=O)[C@@H]1[C@H]2C(=O)O[C@H](c3ccccc3)[C@H](c3ccccc3)N2[C@H](c2ccccc2OCCO)[C@@]12C(=O)N(C(=O)OCCOC)c1ccc(C#CCNC(N)=O)cc12`, the z-score in [1] is -0.359; in experiment [2], 0.808 (inactive); in [3], -0.0716 (inactive); in experiment [5], 1.1 (inactive); in experiment [6] it was 1.43 (inactive); in experiment [7], 0.404 (inactive). The values for the z-score in experiment [8] and in [9] were 0.703 (inactive) and 0.122, respectively. Further, the composite z-score is 0.0199 (inactive) in experiment [4] and 0.171 in [10].

Consider `O=C1NC(=O)C2C1C=CC(C(O)C(c1ccccc1)c1ccccc1)N2Nc1ccc(Cl)cc1Cl` (stereo not given), for which the z-score in experiment [1] was -2.23; in experiment [2], -2.63 (inactive); in [3] it was -1.05 (inactive); in experiment [5], 0.599 (inactive); in experiment [6], 1.17 (inactive); in experiment [7], -0.659 (inactive). Also, the z-score is -0.712 (inactive) in experiment [8] and -1.62 in experiment [9]. For the same compound, the figures for the composite z-score in experiment [4] and in experiment [10] were 0.125 (inactive) and 0.236, respectively.

Regarding `[N-]=[N+]=NCc1ccccc1C[C@]1(C(=O)N2CCOCC2)N=C(c2ccc(OCCCO)cc2)O[C@H]1c1ccccc1N=[N+]=[N-]`, the z-score in [1] is 0.168; in [2], -1.05 (inactive); in experiment [3], -1.21 (inactive); in experiment [5] it was -0.357 (inactive); in experiment [6], -0.405 (inactive); in experiment [7], 1.14 (inactive). Further, the z-score in experiment [8] was 0.957 (inactive); in [9], -1.61. Further, the composite z-score in experiment [4] was 0.152 (inactive); in [10], -0.113.

For the compound `[N-]=[N+]=NCc1ccccc1[C@H]1OC(c2ccc(OCCCO)cc2)=N[C@@]1(Cc1ccccc1)C(=O)NCc1ccccc1`, the z-score in [1] is 0.294; in [2], -0.223 (inactive); in [3] it was -0.666 (inactive); in experiment [5], 0.702 (inactive); in experiment [6], 0.747 (inactive); in experiment [7] it was 0.431 (inactive). Further, the results for the z-score in experiment [8] and in experiment [9] were 0.0009 (inactive) and -0.34, respectively. The figures for the composite z-score in experiment [4] and in experiment [10] were -0.407 (inactive) and 0.58, respectively.

`COc1ccc(CCNC(=O)[C@@]2(Sc3ccc(C)cc3)CC(=O)N(C3CCCCC3)[C@@H]2c2ccc(CO)cc2I)cc1`: the z-score in [1] was 0.594; in experiment [2], 0.0658 (inactive); in experiment [3], 0.175 (inactive); in [5], 1.34 (inactive); in experiment [6], -0.382 (inactive); in experiment [7], 0.258 (inactive). Further, the z-score in experiment [8] is 0.238 (inactive); in experiment [9], -1.2. The composite z-score in [4] was 0.43 (inactive); in [10], -0.276.

For the compound `COCCCN1C(=O)[C@@]2(Cc3ccccc31)c1ccccc1C(=O)N(Cc1ccccc1C(F)(F)F)[C@H]2c1ccc(CO)cc1`, the z-score in [1] is 0.0531; in experiment [2], 0.947 (inactive); in [3] it was -0.0554 (inactive); in [5], 4.64 (inactive); in experiment [6], -0.305 (inactive); in [7], 0.0576 (inactive). In addition, the z-score is -0.297 (inactive) in [8] and 0.0241 in [9]. Besides, the composite z-score in experiment [4] was -20.2 (active); in experiment [10], -0.0373.

Take `COc1cc2c(cc1OC)CN(C(=O)[C@@H]1[C@H]3C(=O)O[C@H](c4ccccc4)[C@H](c4ccccc4)N3[C@H](c3ccc(O)cc3)[C@@]13C(=O)Nc1ccc(C#CC4(O)CCCCCC4)cc13)CC2`: the z-score in experiment [1] was 0.396; in experiment [2] it was -0.313 (inactive); in experiment [3], 0.323 (inactive); in [5], 0.958 (inactive); in experiment [6] it was 0.525 (inactive); in experiment [7] it was 0.241 (inactive). In addition, the results for the z-score in [8] and in experiment [9] were 0.475 (inactive) and 0.777, respectively. The composite z-score in experiment [4] was -0.495 (inactive); in [10], -0.0559.

`CCCCC(=C=CC[C@@H](O)c1ccccc1OCCO)CCO`: the z-score in experiment [1] was -0.202; in experiment [2] it was -2.07 (inactive); in [3] it was 0.684 (inactive); in experiment [5], 0.118 (inactive); in experiment [6], 0.853 (inactive); in experiment [7] it was 0.132 (inactive). For the same compound, the z-score in experiment [8] is -0.0575 (inactive); in experiment [9], -0.552. Besides, the values for the composite z-score in experiment [4] and in experiment [10] were -0.782 (inactive) and -0.24, respectively.

For `COc1ccc([Si](C)(C)[C@H]2[C@H](CC(=O)N3Cc4ccccc4C[C@H]3CO)O[C@@]3(C(=O)N(Cc4ccc(N5CCC5=O)cc4)c4ccccc43)[C@@H]2C)cc1`, the z-score in [1] was 0.194; in experiment [2], -0.535 (inactive); in experiment [3], -1.56 (inactive); in experiment [5], 0.201 (inactive); in experiment [6] it was 1.83 (inactive); in experiment [7], -0.0476 (inactive). The results for the z-score in experiment [8] and in experiment [9] were -0.421 (inactive) and -1.26, respectively. Further, the values for the composite z-score in experiment [4] and in experiment [10] were -3.08 (inactive) and 0.216, respectively.

Take `O=C(NCc1ccccc1)[C@@H]1c2ccccc2C(=O)N(CC23CC4CC(CC(C4)C2)C3)[C@H]1c1ccc(CO)cc1`: the z-score in experiment [1] was -0.511; in [2], -0.092 (inactive); in [3] it was -1.12 (inactive); in experiment [5], -0.245 (inactive); in experiment [6], 0.0739 (inactive); in [7], -0.142 (inactive). In addition, the z-score is -0.179 (inactive) in experiment [8] and -0.195 in experiment [9]. For the same compound, the composite z-score is -0.139 (inactive) in experiment [4] and 0.0623 in [10].

On to `C=CCOC(=O)[C@H]1[C@@H]2C(=O)O[C@@H](c3ccccc3)[C@@H](c3ccccc3)N2[C@@H](c2ccc(OCCOC(=O)[C@@H]3C[C@@H]4C(=O)N[C@@H](CCCC[N+](C)(C)C)C(=O)N4[C@@H]3c3ccc(O)cc3)cc2)[C@]12C(=O)Nc1ccccc12`, for which the z-score was 0.863 in experiment [1]; -3.17 (inactive) in [2]; 0.844 (inactive) in [3]; 0.988 (inactive) in [5]; 0.545 (inactive) in experiment [6]; 0.0865 (inactive) in experiment [7]. For the same compound, the z-score was -0.661 (inactive) in experiment [8] and 1.16 in experiment [9]. The composite z-score is -2.77 (inactive) in experiment [4] and 0.0055 in [10].

`CCOC(=O)C1=CCC(c2ccccc2)N(S(=O)(=O)CC[Si](C)(C)C)C1` (stereo not given): the z-score was 1.17 in [1]; -1.48 (inactive) in [2]; 0.406 (inactive) in experiment [3]; -0.461 (inactive) in experiment [5]; -0.0286 (inactive) in experiment [6]; -0.117 (inactive) in experiment [7]. Moreover, the figures for the z-score in experiment [8] and in experiment [9] were 1.05 (inactive) and 0.681, respectively. Moreover, the composite z-score is 0.49 (inactive) in experiment [4] and -0.192 in experiment [10].

(Values after PubChem BioAssay.)
